# Test results taken from the supplement of paper PMC11732987, “Enantioselective OTUD7B fragment discovery through chemoproteomics screening and high-throughput optimisation” (Communications Chemistry, 2025).
# Values without a mark were called inactive.
# Assays:
# Experiment in all cases: log2 ratio of Biotin-Ahx-Ub-VS probe labelling (fragment/DMSO); higher = less target engagement (more negative = stronger competition), active = hit call of the paper (q ≤ 0.05, log2 ratio ≤ -1)
# Conditions in all cases: compound concentration: 200 uM; treatment time: 3 h
# UniProt O00507 = target: UniProt O00507
# Summary of the method: (§1)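 Labelled DUBs were enriched with NeutrAvidin, digested with LysC and trypsin, and run by diaPASEF LC-MS/MS. The labelling used Biotin-Ahx-Ub-VS at 0.5 µM final for 1 h on HEK293T lysate (495 µg per sample) previously treated in triplicate with fragment at 200 µM or vehicle for 3 h. Values are average log2 fragment/vehicle ratios by unpaired t-test on global-median-normalised Spectronaut quantities of proteins with ≥2 unique peptides.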
# UniProt P51784 = target: UniProt P51784
# Summary of the method: as §1
# UniProt Q5T2D3 = target: T1, UniProt Q5T2D3
# T1 sequence (whole entry): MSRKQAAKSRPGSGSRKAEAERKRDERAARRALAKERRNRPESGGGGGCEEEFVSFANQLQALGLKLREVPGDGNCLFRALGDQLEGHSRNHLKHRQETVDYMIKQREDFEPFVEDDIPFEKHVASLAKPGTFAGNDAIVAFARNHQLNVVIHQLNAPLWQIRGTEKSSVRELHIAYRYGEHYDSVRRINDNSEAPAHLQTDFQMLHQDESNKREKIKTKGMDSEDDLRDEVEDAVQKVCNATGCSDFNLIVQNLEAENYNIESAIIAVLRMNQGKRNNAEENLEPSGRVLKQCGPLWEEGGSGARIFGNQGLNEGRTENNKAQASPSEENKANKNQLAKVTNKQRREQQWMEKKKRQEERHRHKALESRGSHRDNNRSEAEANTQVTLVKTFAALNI
# Summary of the method: as §1
# UniProt Q8TE49 = target: T2, UniProt Q8TE49
# T2 sequence (whole entry): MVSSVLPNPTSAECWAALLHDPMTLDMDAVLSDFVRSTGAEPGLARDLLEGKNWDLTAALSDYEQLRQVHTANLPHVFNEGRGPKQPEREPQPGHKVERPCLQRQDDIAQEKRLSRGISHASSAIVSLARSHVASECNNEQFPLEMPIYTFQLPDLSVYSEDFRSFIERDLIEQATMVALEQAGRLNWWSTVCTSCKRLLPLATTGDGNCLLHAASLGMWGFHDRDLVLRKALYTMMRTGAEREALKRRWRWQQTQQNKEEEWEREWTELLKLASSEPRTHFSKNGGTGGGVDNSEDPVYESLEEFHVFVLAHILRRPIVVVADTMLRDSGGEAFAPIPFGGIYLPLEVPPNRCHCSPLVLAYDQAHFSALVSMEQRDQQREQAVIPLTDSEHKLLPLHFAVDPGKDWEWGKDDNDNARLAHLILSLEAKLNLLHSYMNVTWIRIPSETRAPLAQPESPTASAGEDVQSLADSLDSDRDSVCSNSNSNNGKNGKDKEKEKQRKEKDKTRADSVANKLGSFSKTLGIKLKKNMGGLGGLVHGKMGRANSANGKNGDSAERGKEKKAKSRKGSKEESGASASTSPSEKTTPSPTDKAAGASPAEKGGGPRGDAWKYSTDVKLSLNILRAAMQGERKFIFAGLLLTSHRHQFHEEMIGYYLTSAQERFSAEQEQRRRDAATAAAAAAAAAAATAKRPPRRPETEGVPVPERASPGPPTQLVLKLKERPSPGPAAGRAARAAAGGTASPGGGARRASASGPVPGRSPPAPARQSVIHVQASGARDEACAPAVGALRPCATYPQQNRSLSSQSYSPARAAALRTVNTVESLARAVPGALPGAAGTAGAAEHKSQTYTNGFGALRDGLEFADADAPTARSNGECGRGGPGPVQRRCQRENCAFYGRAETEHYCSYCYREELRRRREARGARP
# Summary of the method: as §1
# UniProt Q9P2H5 = target: T3, UniProt Q9P2H5
# T3 sequence (whole entry): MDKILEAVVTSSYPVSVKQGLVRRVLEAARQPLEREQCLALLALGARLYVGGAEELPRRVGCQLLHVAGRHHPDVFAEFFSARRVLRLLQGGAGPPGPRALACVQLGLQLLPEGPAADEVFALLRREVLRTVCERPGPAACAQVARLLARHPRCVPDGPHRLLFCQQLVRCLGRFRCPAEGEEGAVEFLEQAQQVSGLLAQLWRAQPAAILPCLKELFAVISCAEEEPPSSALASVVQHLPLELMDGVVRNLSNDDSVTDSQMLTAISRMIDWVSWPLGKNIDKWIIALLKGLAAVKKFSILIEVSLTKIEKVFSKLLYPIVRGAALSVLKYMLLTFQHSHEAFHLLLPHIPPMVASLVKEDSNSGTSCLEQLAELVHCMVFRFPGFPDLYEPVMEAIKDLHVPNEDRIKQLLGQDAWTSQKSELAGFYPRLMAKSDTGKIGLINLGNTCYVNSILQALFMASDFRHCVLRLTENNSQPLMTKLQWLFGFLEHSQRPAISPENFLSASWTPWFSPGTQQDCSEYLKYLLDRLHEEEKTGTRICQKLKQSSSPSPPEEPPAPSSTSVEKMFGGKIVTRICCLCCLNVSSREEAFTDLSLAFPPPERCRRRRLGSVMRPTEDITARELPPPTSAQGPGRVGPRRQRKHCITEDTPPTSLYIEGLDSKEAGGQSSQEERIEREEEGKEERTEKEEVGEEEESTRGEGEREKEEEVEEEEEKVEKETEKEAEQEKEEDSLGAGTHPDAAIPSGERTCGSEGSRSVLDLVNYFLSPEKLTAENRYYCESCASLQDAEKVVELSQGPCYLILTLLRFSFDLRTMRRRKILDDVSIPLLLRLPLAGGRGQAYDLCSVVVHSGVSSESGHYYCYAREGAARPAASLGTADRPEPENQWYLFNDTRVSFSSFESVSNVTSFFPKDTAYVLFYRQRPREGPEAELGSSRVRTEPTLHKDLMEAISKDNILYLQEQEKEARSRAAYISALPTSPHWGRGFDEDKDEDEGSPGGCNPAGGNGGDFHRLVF
# Summary of the method: as §1
# UniProt Q9UGI0 = target: T4, UniProt Q9UGI0
# T4 sequence (whole entry): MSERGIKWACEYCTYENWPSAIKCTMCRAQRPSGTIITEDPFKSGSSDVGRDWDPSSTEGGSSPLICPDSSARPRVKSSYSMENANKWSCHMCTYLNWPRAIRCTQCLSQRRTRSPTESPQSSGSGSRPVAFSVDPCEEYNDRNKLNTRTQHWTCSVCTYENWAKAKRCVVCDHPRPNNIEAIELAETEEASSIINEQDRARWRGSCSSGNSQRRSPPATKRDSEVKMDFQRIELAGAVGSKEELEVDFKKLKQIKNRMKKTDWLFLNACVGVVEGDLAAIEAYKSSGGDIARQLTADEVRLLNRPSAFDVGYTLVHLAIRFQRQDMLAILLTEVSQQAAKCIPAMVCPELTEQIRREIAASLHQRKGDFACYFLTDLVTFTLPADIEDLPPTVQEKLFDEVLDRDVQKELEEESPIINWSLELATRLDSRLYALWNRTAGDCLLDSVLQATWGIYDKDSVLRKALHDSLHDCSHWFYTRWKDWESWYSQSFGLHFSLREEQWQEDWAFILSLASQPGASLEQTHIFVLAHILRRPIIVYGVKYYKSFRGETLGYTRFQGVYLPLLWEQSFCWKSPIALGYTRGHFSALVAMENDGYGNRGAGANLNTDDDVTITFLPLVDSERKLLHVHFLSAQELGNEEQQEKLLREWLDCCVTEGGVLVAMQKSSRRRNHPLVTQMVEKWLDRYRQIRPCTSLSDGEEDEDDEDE
# Summary of the method: as §1
# YOD1 = target: T5, YOD1 (UniProt Q5VVQ6)
# T5 sequence (whole entry): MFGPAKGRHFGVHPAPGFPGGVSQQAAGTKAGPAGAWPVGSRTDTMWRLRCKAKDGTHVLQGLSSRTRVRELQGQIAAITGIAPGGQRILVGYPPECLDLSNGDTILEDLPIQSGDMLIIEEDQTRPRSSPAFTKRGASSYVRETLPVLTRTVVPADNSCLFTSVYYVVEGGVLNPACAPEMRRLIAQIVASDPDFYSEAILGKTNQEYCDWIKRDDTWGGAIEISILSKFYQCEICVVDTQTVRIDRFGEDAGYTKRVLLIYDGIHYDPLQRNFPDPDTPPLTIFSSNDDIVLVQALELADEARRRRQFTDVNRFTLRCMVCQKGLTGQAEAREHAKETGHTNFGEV
# Summary of the method: as §1
# Sequence of UniProt O00507 (O00507 whole entry, the tested form may be a part): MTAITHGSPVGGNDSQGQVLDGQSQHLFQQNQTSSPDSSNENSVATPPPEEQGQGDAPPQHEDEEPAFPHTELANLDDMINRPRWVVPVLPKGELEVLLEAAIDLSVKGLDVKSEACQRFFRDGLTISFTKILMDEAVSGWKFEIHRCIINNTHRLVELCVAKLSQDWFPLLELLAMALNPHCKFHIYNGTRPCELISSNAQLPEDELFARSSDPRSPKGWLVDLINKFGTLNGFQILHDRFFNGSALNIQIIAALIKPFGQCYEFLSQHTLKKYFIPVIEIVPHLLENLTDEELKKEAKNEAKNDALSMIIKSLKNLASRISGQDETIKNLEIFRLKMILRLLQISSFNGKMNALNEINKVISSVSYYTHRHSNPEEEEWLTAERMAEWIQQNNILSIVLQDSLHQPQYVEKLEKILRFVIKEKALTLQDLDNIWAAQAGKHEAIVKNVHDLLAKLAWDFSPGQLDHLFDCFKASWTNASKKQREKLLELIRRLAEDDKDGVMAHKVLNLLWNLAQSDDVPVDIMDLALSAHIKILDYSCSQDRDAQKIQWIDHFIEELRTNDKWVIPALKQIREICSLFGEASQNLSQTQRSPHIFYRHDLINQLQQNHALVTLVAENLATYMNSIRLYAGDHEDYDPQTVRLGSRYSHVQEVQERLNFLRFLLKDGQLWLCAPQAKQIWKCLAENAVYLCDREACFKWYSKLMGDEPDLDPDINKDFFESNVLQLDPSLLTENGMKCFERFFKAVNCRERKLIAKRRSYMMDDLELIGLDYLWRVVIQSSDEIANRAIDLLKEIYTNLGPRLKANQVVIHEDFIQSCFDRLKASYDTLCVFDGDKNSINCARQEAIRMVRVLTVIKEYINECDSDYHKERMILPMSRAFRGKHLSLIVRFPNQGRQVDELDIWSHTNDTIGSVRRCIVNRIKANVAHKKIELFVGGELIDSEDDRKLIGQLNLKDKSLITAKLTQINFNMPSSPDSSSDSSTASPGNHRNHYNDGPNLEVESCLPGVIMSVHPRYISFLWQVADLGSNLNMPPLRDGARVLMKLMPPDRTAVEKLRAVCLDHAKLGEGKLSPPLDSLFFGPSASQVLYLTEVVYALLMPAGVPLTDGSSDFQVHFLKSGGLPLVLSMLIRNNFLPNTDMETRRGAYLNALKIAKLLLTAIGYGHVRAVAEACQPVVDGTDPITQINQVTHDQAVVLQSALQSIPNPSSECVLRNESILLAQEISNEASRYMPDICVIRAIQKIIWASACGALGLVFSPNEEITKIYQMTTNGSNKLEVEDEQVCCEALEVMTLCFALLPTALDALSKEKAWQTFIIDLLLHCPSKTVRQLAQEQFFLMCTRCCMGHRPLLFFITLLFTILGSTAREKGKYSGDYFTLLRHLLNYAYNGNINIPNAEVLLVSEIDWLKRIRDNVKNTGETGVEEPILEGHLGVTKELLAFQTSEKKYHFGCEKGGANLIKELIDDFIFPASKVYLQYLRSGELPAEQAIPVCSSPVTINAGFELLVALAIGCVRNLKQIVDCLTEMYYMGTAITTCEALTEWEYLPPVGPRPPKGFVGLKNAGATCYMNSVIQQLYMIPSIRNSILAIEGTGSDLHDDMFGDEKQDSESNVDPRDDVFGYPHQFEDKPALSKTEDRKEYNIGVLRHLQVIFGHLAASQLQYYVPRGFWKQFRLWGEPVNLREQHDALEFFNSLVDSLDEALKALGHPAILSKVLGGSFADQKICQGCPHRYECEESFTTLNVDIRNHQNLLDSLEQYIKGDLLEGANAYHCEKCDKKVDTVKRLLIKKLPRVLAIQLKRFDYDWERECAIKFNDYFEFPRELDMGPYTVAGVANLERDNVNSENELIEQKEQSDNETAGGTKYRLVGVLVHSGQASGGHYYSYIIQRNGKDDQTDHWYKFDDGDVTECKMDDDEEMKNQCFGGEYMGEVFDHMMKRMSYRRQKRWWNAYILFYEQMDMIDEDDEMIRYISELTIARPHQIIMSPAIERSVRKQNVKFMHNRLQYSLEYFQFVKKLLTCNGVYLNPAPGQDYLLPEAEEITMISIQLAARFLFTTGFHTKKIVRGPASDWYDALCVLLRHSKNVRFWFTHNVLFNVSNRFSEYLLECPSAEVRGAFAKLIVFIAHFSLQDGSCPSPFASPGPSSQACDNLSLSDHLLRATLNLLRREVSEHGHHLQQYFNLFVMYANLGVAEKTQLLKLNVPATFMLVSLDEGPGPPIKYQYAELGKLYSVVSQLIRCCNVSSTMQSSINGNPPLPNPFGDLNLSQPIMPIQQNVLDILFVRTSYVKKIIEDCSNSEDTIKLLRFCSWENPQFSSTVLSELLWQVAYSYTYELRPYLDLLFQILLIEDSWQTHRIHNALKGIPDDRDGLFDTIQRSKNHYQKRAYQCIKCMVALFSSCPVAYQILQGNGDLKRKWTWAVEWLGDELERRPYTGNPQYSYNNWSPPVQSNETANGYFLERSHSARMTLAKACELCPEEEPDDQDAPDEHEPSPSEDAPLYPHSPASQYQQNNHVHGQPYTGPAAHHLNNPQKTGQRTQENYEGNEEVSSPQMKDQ
# Sequence of UniProt P51784 (P51784 whole entry): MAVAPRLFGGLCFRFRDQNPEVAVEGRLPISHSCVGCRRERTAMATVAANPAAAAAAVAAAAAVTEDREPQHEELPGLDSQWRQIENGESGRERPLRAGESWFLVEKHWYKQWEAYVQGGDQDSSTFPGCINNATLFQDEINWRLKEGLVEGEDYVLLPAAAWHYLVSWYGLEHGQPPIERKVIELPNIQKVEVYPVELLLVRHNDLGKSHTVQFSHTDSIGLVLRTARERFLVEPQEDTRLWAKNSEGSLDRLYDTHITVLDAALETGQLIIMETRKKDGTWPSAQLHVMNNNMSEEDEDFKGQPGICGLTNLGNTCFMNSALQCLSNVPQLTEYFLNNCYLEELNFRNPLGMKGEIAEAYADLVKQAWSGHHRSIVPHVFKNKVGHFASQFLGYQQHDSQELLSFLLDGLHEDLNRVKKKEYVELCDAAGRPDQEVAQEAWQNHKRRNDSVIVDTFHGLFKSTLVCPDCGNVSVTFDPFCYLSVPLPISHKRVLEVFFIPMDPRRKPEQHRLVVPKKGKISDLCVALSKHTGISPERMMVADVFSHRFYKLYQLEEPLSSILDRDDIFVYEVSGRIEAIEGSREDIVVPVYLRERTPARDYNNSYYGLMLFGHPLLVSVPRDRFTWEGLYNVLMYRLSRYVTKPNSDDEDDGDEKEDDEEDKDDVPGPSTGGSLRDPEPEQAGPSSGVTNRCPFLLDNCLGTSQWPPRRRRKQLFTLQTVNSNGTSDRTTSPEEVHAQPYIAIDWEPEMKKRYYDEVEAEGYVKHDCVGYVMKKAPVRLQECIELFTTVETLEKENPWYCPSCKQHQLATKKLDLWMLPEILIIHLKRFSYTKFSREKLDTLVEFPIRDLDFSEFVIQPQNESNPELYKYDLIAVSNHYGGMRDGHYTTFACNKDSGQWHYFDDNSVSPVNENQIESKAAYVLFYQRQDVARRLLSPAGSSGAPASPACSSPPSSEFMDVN
SMILES,log2 ratio of Biotin-Ahx-Ub-VS probe labelling (UniProt O00507),log2 ratio of Biotin-Ahx-Ub-VS probe labelling (UniProt P51784),log2 ratio of Biotin-Ahx-Ub-VS probe labelling (UniProt Q5T2D3),log2 ratio of Biotin-Ahx-Ub-VS probe labelling (UniProt Q8TE49),log2 ratio of Biotin-Ahx-Ub-VS probe labelling (UniProt Q9P2H5),log2 ratio of Biotin-Ahx-Ub-VS probe labelling (UniProt Q9UGI0),log2 ratio of Biotin-Ahx-Ub-VS probe labelling (YOD1)
Cc1cc(C2CCCN2C(=O)CCl)nn1C.Cl (configuration not stated),-0.0169,-0.386,-0.106,-0.432,-0.247,0.115,-0.199
O=C(CN1CCN(C(=O)CCl)CC1)Nc1cccc(F)c1,0.00838,-0.0576,-0.264,-0.292,-0.486,-0.37,0.0312
O=C(CCl)N(C1=CCCCC1)C1CC1,0.309,-0.0543,-0.118,-0.435,-0.351,0.0561,-0.0863
CCN1C(=O)C2CN(C(=O)CCl)CCN2C1=O (configuration not stated),0.428,0.0433,-0.0669,-0.958,-0.223,0.112,0.177
O=C(CCl)N1c2ccccc2NC(=O)C12CCCC2,-0.37,0.258,-0.0754,-0.35,0.0618,-0.0496,-0.0709
O=C(CCl)N1CCC(c2nc3ccccc3o2)CC1,-0.57,-0.0526,-0.14,-0.625,-0.191,-0.567,-0.217
O=C(CCl)N1CCC(=C(F)CO)C1,0.605,0.155,0.0125,-0.47,-0.115,-0.16,0.406
Cc1ccc(N2CCC(NC(=O)CCl)C2=O)cc1 (configuration not stated),0.561,0.0347,-0.0872,-0.518,-0.134,0.0412,0.132
O=C(CCl)N1CCC(O)(Cc2ccc(F)cc2)C1 (configuration not stated),-0.253,0.313,-0.16,-0.0913,0.0413,-0.196,0.2
Cn1cc(CN(Cc2ccc(Cl)cc2)C(=O)CCl)cn1,-0.606,-0.11,0.147,-0.82,-0.065,-0.327,-0.0228
CN(C)C(=O)c1ccc(CNC(=O)CCl)cc1,0.565,0.0173,-0.167,-0.516,-0.0353,-0.474,0.0763
Cc1cccnc1NC(=O)C1CCN(C(=O)CCl)CC1.Cl,-0.282,-0.0141,-0.408,-0.254,-0.348,-0.465,-0.214
Cc1ccn2cc(CNC(=O)CCl)nc2c1.Cl,0.237,-0.0387,-0.599,-0.359,-0.141,-0.262,0.0926
Cc1n[nH]c(=O)c2c(NC(=O)CCl)oc(C)c12,0.347,0.0686,-0.674,-0.575,-0.144,0.264,0.238
O=C(CCl)Nc1cccc(NC(=O)c2ccccc2)c1,0.236,0.295,0.263,-0.0536,-0.23,0.0168,0.288
O=C(CCl)Nc1ccc(F)cc1Cl,-0.442,-0.238,-0.425,-1.35,-0.211,-1.18 (active),-0.759
Cc1ccccc1OCC(=O)N1CCN(C(=O)CCl)CC1,0.258,-0.215,-0.106,-0.335,-0.172,-0.104,-0.00243
O=C(CCl)Nc1cc(Cl)ccc1-n1cncn1,-1.06 (active),-0.871,-0.95,-1.44 (active),-0.954,-1.05 (active),-1.12 (active)
CC(O)CC1CCN(C(=O)CCl)CC1 (configuration not stated),0.0435,-0.0578,-0.0758,-0.714,0.0392,0.164,-0.124
Cl.O=C(CCl)NCCc1ncc(F)cc1F,0.000732,-0.132,-0.431,-0.85,-0.675,-0.786,-0.195
O=C(CCl)N1CCN(C(=O)Nc2ccccc2)CC1,0.452,0.16,-0.132,-0.337,-0.158,0.0377,0.444
